Experimental findings from PubChem BioAssay (NCATS) are described below.

Records with an inconclusive call do not appear. Entries that show only a call come without a potency. Activity calls are given as the source filed them. Calls follow the shape of the dose curve; as a rule, active = well fitted inhibition curve with a large enough effect; inconclusive = small, poorly fitted or top-dose-only effect; inactive = flat fitted curve, though single readings scatter.
Potency is read from the fitted curve at half-maximal effect.

The subject of the first experiment is DIV14. Put plainly: qHTS profiling for inhibitors of Plasmodium falciparum proliferation (AID 504749). Also: nearly all actives have a fitted effect of over 60% in size. The settings on record: P. falciparum in erythrocytes, SYBR Green DNA, 72 h; series mostly up to 28.7 µM. The method, boiled down: (§1)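 Each compound contacts P. falciparum-infected red blood cells for 72 h at 37 C; lysis buffer (Tris, EDTA, saponin, Triton X, SYBR Green I) is added and fluorescence measured next morning; values normalized to controls.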
Take `CN1C(C(=O)Nc2ccccn2)C(=O)c2sc(Cl)cc2S1(=O)=O` (stereo not drawn): the Potency result is “inactive”.
Take `CC(CC=O)CCCC(C)(C)O` (stereo not drawn): the Potency entry was “inactive”.
`O=S(=O)(O)CC(S)CS` (stereo not drawn): the Potency result is “inactive”.
With `CO/N=C(\C(=O)N[C@@H]1C(=O)N2C(C(=O)[O-])=C(C[n+]3cccc4c3CCC4)CS[C@H]12)c1csc(N)n1`, the Potency entry was “inactive”.
Same read-out and setting: the value for `NCCO/C=C/[C@H](N)C(=O)O` was “inactive”; that for `CCCCCCCCCCCC(=O)N(CCO)CCO` was “inactive”.
On the same count and under the same terms, for `CC(C)(COP(=O)(O)OP(=O)(O)OC[C@H]1O[C@@H](n2cnc3c(N)ncnc32)[C@H](O)[C@@H]1OP(=O)(O)O)C(O)C(=O)NCCC(=O)NCCS` (stereo partly drawn) the value was “inactive”.
As to `O=P(O)(O)CP(=O)(O)O`, the Potency result is “inactive”.
As to `CC(C)(Oc1ccc(C2CCCc3ccccc32)cc1)C(=O)O` (stereo not drawn), the Potency result is “inactive”.
With `CC(C)(CO)[C@@H](O)C(=O)NCCC(=O)NCCSSCCNC(=O)CCNC(=O)[C@H](O)C(C)(C)CO`, the Potency result was “inactive”.
On to `CCCOC(=O)c1ccccc1O`, for which the Potency entry is “inactive”.
For `C[Si](C)(C)O[Si](C)(C)C`, the Potency entry was “inactive”.
Take `CC1C(=O)CC2C3(C)CCC2(C(C)C(=O)O)C(=O)C13` (stereo not drawn): the Potency result is “inactive”.
With `C/C=C/C=C/C(=O)O`, the Potency entry is “inactive”.
`O=C(O)CCC/C=C\C[C@@H]1[C@@H](/C=C/[C@@H](O)COc2cccc(C(F)(F)F)c2)[C@H](O)C[C@@H]1O`: the Potency result is “inactive”.
As to `O=C(O)[C@H]1CN(C/C=C/P(=O)(O)O)CCN1`, the Potency result is “inactive”.
As to `O=C(O)[C@H]1C(=CCO)O[C@H]2CC(=O)N12`, the Potency entry was “inactive”.
Still for that read-out and setting: the value for `CCCC(=O)O` was “inactive”.
On the same count and under the same terms, for `OC[C@H]1O[C@@H]2O[C@H]3[C@H](O)[C@@H](O)[C@@H](O[C@H]4[C@H](O)[C@@H](O)[C@@H](O[C@H]5[C@H](O)[C@@H](O)[C@@H](O[C@H]6[C@H](O)[C@@H](O)[C@@H](O[C@H]7[C@H](O)[C@@H](O)[C@@H](O[C@H]1[C@H](O)[C@H]2O)O[C@@H]7CO)O[C@@H]6CO)O[C@@H]5CO)O[C@@H]4CO)O[C@@H]3CO` the value was “inactive”; for `Cc1c(Cl)cccc1Nc1ncccc1C(=O)O`, “inactive”.
Turning to `CCc1ncnc2cc(OC)c(OC)cc12`, the Potency entry was “inactive”.
With `CC/C(=C(/CC)c1ccc(OP(=O)(O)O)cc1)c1ccc(OP(=O)(O)O)cc1`, the Potency result was “inactive”.
On the same count and under the same terms, the value for `Cc1cccc(Nc2ncccc2C(=O)O)c1C` was “inactive”; that for `CC1=CC(=C(c2ccc(N)cc2)c2ccc(N)cc2)C=CC1=N` was 1.07 µM (active); that for `ClC(Cl)Cl` was “inactive”.
On to `O=C(O)COc1ccc(CCNS(=O)(=O)c2ccccc2)s1`, for which the Potency entry was “inactive”.
In the case of `C=Cc1ccc(S(=O)(=O)O)cc1`, the Potency entry is “inactive”.
As to `CCCCO`, the Potency entry was “inactive”.
On the same count and under the same terms, the value for `CC(C)(C)c1ccc2c(S(=O)(=O)O)c(C(C)(C)C)ccc2c1` was “inactive”.
Same read-out and setting: for `CNC(=O)OCc1cccc(COC(=O)NC)n1` the value was “inactive”.
Consider `O=C(NCCNCC(O)COc1ccc(O)cc1)N1CCOCC1` (stereo not drawn), for which the Potency result is “inactive”.
As to `C=CC(C)(O)CC/C=C(\C)CCC=C(C)C` (stereo not drawn), the Potency entry is “inactive”.
For the molecule `CO[C@H]1C[C@@H]2CC[C@@H](C)[C@@](O)(O2)C(=O)C(=O)N2CCCC[C@H]2C(=O)O[C@H]([C@H](C)C[C@@H]2CC[C@@H](OC(=O)C(C)(CO)CO)[C@H](OC)C2)CC(=O)[C@H](C)/C=C(\C)[C@@H](O)[C@@H](OC)C(=O)[C@H](C)C[C@H](C)/C=C/C=C/C=C/1C`, the Potency entry is “inactive”.
Take `CNC(=O)c1c(I)c(C(=O)NCC(=O)Nc2c(I)c(C(=O)O)c(I)c(C(=O)NCCO)c2I)c(I)c(N(C)C(C)=O)c1I`: the Potency result is “inactive”.
`O=C(NNCS(=O)(=O)O)c1ccncc1`: the Potency entry was “inactive”.
As for `COc1cc2c(cc1OC)[C@@H](Cc1cc(OC)c(OC)c(OC)c1)[N+](C)(CCCOC(=O)CC/C=C/CCC(=O)OCCC[N+]1(C)CCc3cc(OC)c(OC)cc3[C@H]1Cc1cc(OC)c(OC)c(OC)c1)CC2` (stereo partly drawn), the Potency result was “inactive”.
On the same count and under the same terms, for `CCCCCCCCCCCCCCCCCC[N+](C)(C)CCC[Si](OC)(OC)OC` the value was “inactive”; for `Nc1ncnc2c1ncn2CCOCP(=O)(O)O`, “inactive”.
Consider `CC1=C(/C=C/C(C)=C/C=C/C(C)=C/C(=O)Oc2c(C)c(C)c3c(c2C)CC[C@@](C)(CCC[C@H](C)CCC[C@H](C)CCCC(C)C)O3)C(C)(C)CCC1`, for which the Potency entry is “inactive”.

The next experiment relates to DIV17. The experiment is described as above. Conditions: P. falciparum in erythrocytes, SYBR Green DNA, 72 h; series mostly up to 28.7 µM. Summed up:
as §1
As for `CN1C(C(=O)Nc2ccccn2)C(=O)c2sc(Cl)cc2S1(=O)=O` (stereo not drawn), the Potency result was “inactive”.
On to `CC(CC=O)CCCC(C)(C)O` (stereo not drawn), for which the Potency result is “inactive”.
Take `O=S(=O)(O)CC(S)CS` (stereo not drawn): the Potency result was “inactive”.
Take `CO/N=C(\C(=O)N[C@@H]1C(=O)N2C(C(=O)[O-])=C(C[n+]3cccc4c3CCC4)CS[C@H]12)c1csc(N)n1`: the Potency result was “inactive”.
Same read-out and setting: the value for `NCCO/C=C/[C@H](N)C(=O)O` was “inactive”; that for `CCCCCCCCCCCC(=O)N(CCO)CCO` was “inactive”; that for `CC(C)(COP(=O)(O)OP(=O)(O)OC[C@H]1O[C@@H](n2cnc3c(N)ncnc32)[C@H](O)[C@@H]1OP(=O)(O)O)C(O)C(=O)NCCC(=O)NCCS` (stereo partly drawn) was “inactive”.
As to `O=P(O)(O)CP(=O)(O)O`, the Potency entry was “inactive”.
As to `CC(C)(Oc1ccc(C2CCCc3ccccc32)cc1)C(=O)O` (stereo not drawn), the Potency result is “inactive”.
As to `CC(C)(CO)[C@@H](O)C(=O)NCCC(=O)NCCSSCCNC(=O)CCNC(=O)[C@H](O)C(C)(C)CO`, the Potency result was “inactive”.
Consider `CCCOC(=O)c1ccccc1O`, for which the Potency entry was “inactive”.
Take `C[Si](C)(C)O[Si](C)(C)C`: the Potency entry was “inactive”.
On the same count and under the same terms, the value for `CC1C(=O)CC2C3(C)CCC2(C(C)C(=O)O)C(=O)C13` (stereo not drawn) was “inactive”; that for `C/C=C/C=C/C(=O)O` was “inactive”; that for `O=C(O)CCC/C=C\C[C@@H]1[C@@H](/C=C/[C@@H](O)COc2cccc(C(F)(F)F)c2)[C@H](O)C[C@@H]1O` was “inactive”.
Still for that read-out and setting: the value for `O=C(O)[C@H]1CN(C/C=C/P(=O)(O)O)CCN1` was “inactive”; that for `O=C(O)[C@H]1C(=CCO)O[C@H]2CC(=O)N12` was “inactive”; that for `CCCC(=O)O` was “inactive”.
With `OC[C@H]1O[C@@H]2O[C@H]3[C@H](O)[C@@H](O)[C@@H](O[C@H]4[C@H](O)[C@@H](O)[C@@H](O[C@H]5[C@H](O)[C@@H](O)[C@@H](O[C@H]6[C@H](O)[C@@H](O)[C@@H](O[C@H]7[C@H](O)[C@@H](O)[C@@H](O[C@H]1[C@H](O)[C@H]2O)O[C@@H]7CO)O[C@@H]6CO)O[C@@H]5CO)O[C@@H]4CO)O[C@@H]3CO`, the Potency result is “inactive”.
For `Cc1c(Cl)cccc1Nc1ncccc1C(=O)O`, the Potency entry was “inactive”.
As to `CCc1ncnc2cc(OC)c(OC)cc12`, the Potency result is “inactive”.
As to `CC/C(=C(/CC)c1ccc(OP(=O)(O)O)cc1)c1ccc(OP(=O)(O)O)cc1`, the Potency result is “inactive”.
Take `Cc1cccc(Nc2ncccc2C(=O)O)c1C`: the Potency entry was “inactive”.
In the case of `CC1=CC(=C(c2ccc(N)cc2)c2ccc(N)cc2)C=CC1=N`, the Potency was 1.35 µM (active).
Turning to `ClC(Cl)Cl`, the Potency result was “inactive”.
On the same count and under the same terms, the value for `O=C(O)COc1ccc(CCNS(=O)(=O)c2ccccc2)s1` was “inactive”.
`C=Cc1ccc(S(=O)(=O)O)cc1`: the Potency result was “inactive”.
On to `CCCCO`, for which the Potency entry was “inactive”.
Take `CC(C)(C)c1ccc2c(S(=O)(=O)O)c(C(C)(C)C)ccc2c1`: the Potency entry is “inactive”.
`CNC(=O)OCc1cccc(COC(=O)NC)n1`: the Potency entry was “inactive”.
Same read-out and setting: the value for `O=C(NCCNCC(O)COc1ccc(O)cc1)N1CCOCC1` (stereo not drawn) was “inactive”; that for `C=CC(C)(O)CC/C=C(\C)CCC=C(C)C` (stereo not drawn) was “inactive”.
On to `CO[C@H]1C[C@@H]2CC[C@@H](C)[C@@](O)(O2)C(=O)C(=O)N2CCCC[C@H]2C(=O)O[C@H]([C@H](C)C[C@@H]2CC[C@@H](OC(=O)C(C)(CO)CO)[C@H](OC)C2)CC(=O)[C@H](C)/C=C(\C)[C@@H](O)[C@@H](OC)C(=O)[C@H](C)C[C@H](C)/C=C/C=C/C=C/1C`, for which the Potency result is “inactive”.
For `CNC(=O)c1c(I)c(C(=O)NCC(=O)Nc2c(I)c(C(=O)O)c(I)c(C(=O)NCCO)c2I)c(I)c(N(C)C(C)=O)c1I`, the Potency result was “inactive”.
Still for that read-out and setting: for `O=C(NNCS(=O)(=O)O)c1ccncc1` the value was “inactive”; for `COc1cc2c(cc1OC)[C@@H](Cc1cc(OC)c(OC)c(OC)c1)[N+](C)(CCCOC(=O)CC/C=C/CCC(=O)OCCC[N+]1(C)CCc3cc(OC)c(OC)cc3[C@H]1Cc1cc(OC)c(OC)c(OC)c1)CC2` (stereo partly drawn), “inactive”; for `CCCCCCCCCCCCCCCCCC[N+](C)(C)CCC[Si](OC)(OC)OC`, “inactive”.
For `Nc1ncnc2c1ncn2CCOCP(=O)(O)O`, the Potency result is “inactive”.
Consider `CC1=C(/C=C/C(C)=C/C=C/C(C)=C/C(=O)Oc2c(C)c(C)c3c(c2C)CC[C@@](C)(CCC[C@H](C)CCC[C@H](C)CCCC(C)C)O3)C(C)(C)CCC1`, for which the Potency entry was “inactive”.
